A short description of test [1]: Quantitative High-Throughput drug screen in 47 multiple myeloma cell lines against the NCATS MIPE library collection: KHM11_PLB cell viability assay (AID 1918962). Also: nearly all actives have a fitted effect of over 35% in size. Summed up:
(§1)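 CellTiter-Glo luminescence (ATP) after 48 h compound exposure, 37C/5% CO2; 500 cells/well; MIPE 4.0 approved/investigational drugs pinned in; DMSO = 100%, media only = 0% viability.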

Test [2] can be described thus: Quantitative High-Throughput drug screen in 47 multiple myeloma cell lines against the NCATS MIPE library collection: JIM3_ECACC cell viability assay (AID 1918963; also: nearly all actives have a fitted effect of over 35% in size). Summed up:
as §1

The nature of test [3]: Quantitative High-Throughput drug screen in 47 multiple myeloma cell lines against the NCATS MIPE library collection: JIM1_ECACC cell viability assay (AID 1918964). The gist of the method: (§2)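 CellTiter-Glo ATP luminescence gave viability after 48 h compound treatment at 37C of 500 multiple myeloma cells per well. Normalisation used DMSO-only wells as 100% and media-only wells as 0% viability; primary qHTS of approved and investigational drugs.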

The nature of test [4]: Quantitative High-Throughput drug screen in 47 multiple myeloma cell lines against the NCATS MIPE library collection: INA6_PLB cell viability assay (AID 1918965; also: nearly all actives have a fitted effect of over 55% in size). The gist of the method: (§3)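 Myeloma cells (500 per well) were exposed to MIPE 4.0 compounds by pin transfer and incubated 48 hours at 37C, 5% CO2. Viability was read as ATP by CellTiter-Glo luminescence, normalised to DMSO (100%) and media-only (0%) wells.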

Test [5] in a line: Quantitative High-Throughput drug screen in 47 multiple myeloma cell lines against the NCATS MIPE library collection: JJN3_DSMZ cell viability assay (AID 1918966; also: nearly all actives have a fitted effect of over 50% in size). Summed up:
as §2

Test [6] in a line: Quantitative High-Throughput drug screen in 47 multiple myeloma cell lines against the NCATS MIPE library collection: KMS27_JCRB cell viability assay (AID 1918970). Also: nearly all actives have a fitted effect of over 30% in size. Summed up: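 Luminescent ATP read-out (CellTiter-Glo, 5 min at room temperature) after 48 h compound exposure of 500 KMS27_JCRB cells per well; DMSO wells define full viability and media-only wells zero.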
The nature of test [7]: Quantitative High-Throughput drug screen in 47 multiple myeloma cell lines against the NCATS MIPE library collection: KMS12BM_JCRB cell viability assay (AID 1918971). Also: nearly all actives have a fitted effect of over 35% in size. Summed up: (§4)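 Inhibition of cell viability is measured here. Each line was plated at 500 cells per well, treated with MIPE 4.0 drugs, kept 48 hours at 37C, then assayed for ATP content by CellTiter-Glo luminescence.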

Test [8] can be described thus: Quantitative High-Throughput drug screen in 47 multiple myeloma cell lines against the NCATS MIPE library collection: KMS12PE_JCRB cell viability assay (AID 1918972). Also: nearly all actives have a fitted effect of over 30% in size. The gist of the method: as §3
Test [9] can be described thus: Quantitative High-Throughput drug screen in 47 multiple myeloma cell lines against the NCATS MIPE library collection: KMS20_JCRB cell viability assay (AID 1918973). Also: nearly all actives have a fitted effect of over 45% in size. The gist of the method:
as §2

Test [10] in a line: Quantitative High-Throughput drug screen in 47 multiple myeloma cell lines against the NCATS MIPE library collection: KMS21BM_JCRB cell viability assay (AID 1918974). Particulars: ATP luminescence, 48 h; viability: at 45.8 µM (top of the series). The gist of the method:
as §2

Test [11] is described as follows: Quantitative High-Throughput drug screen in 47 multiple myeloma cell lines against the NCATS MIPE library collection: KMS26_JCRB cell viability assay (AID 1918975). Also: nearly all actives have a fitted effect of over 45% in size. The gist of the method:
as §4

Test [12] can be described thus: Quantitative High-Throughput drug screen in 47 multiple myeloma cell lines against the NCATS MIPE library collection: MMM1_PLB cell viability assay (AID 1918976). Also: nearly all actives have a fitted effect of over 35% in size. Summed up:
(§5)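 Myeloma cells (500/well) treated with MIPE 4.0 compounds for 48 h at 37 °C, 5% CO2. Viability read as ATP via CellTiter-Glo luminescence after 5 min at RT; DMSO-only wells = 100%, media-only = 0% viability.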

Test [13] in a line: Quantitative High-Throughput drug screen in 47 multiple myeloma cell lines against the NCATS MIPE library collection: MOLP8_DSMZ cell viability assay (AID 1918977). Also: nearly all actives have a fitted effect of over 45% in size. Summed up:
as §5

Test [14] can be described thus: Quantitative High-Throughput drug screen in 47 multiple myeloma cell lines against the NCATS MIPE library collection: NCIH929_DSMZ cell viability assay (AID 1918978). Also: nearly all actives have a fitted effect of over 35% in size. Summed up:
as §5

Test [15] in a line: Quantitative High-Throughput drug screen in 47 multiple myeloma cell lines against the NCATS MIPE library collection: OCIMY1_PLB cell viability assay (AID 1918979). Also: nearly all actives have a fitted effect of over 35% in size. Summed up: as §5
Test [16] can be described thus: Quantitative High-Throughput drug screen in 47 multiple myeloma cell lines against the NCATS MIPE library collection: MM1S_ATCC cell viability assay (AID 1918980). Also: nearly all actives have a fitted effect of over 45% in size. The gist of the method: as §5
The nature of test [17]: Quantitative High-Throughput drug screen in 47 multiple myeloma cell lines against the NCATS MIPE library collection: MM1R_ATCC cell viability assay (AID 1918981). Also: nearly all actives have a fitted effect of over 35% in size. Summed up: as §5
Test [18] is described as follows: Quantitative High-Throughput drug screen in 47 multiple myeloma cell lines against the NCATS MIPE library collection: LP1_DSMZ cell viability assay (AID 1918982). Also: nearly all actives have a fitted effect of over 35% in size. The gist of the method: as §5
A short description of test [19]: Quantitative High-Throughput drug screen in 47 multiple myeloma cell lines against the NCATS MIPE library collection: H1112_PLB cell viability assay (AID 1918967; also: nearly all actives have a fitted effect of over 30% in size). The gist of the method: as §2
A short description of test [20]: Quantitative High-Throughput drug screen in 47 multiple myeloma cell lines against the NCATS MIPE library collection: Karpas25_ECACC cell viability assay (AID 1918968; also: nearly all actives have a fitted effect of over 35% in size). The gist of the method: as §2

Results filed as inconclusive are left out. Calls of active or inactive are those of the source. Calls follow the shape of the dose curve; as a rule, active = well fitted curve in the direction sought with a large enough effect; inconclusive = small, poorly fitted or top-dose-only effect, or another doubt; inactive = no such curve, though single readings can be large; an effect the other way counts as inactive or inconclusive.
Potency is read from the fitted curve at half-maximal effect.

For the compound `C1CCC(C(CC2CCCCN2)C2CCCCC2)CC1` (configuration not stated), the Potency in test [1] was 11.8 µM (active); in [2], 18.7 µM (active); in test [3], 20.9 µM (active); in test [4], 9.35 µM (active); in test [5], 20.9 µM (active); in test [6], 10.5 µM (active). In addition, the Potency is 9.35 µM (active) in test [7]; 8.33 µM (active) in [8]; 6.62 µM (active) in test [9]; 11.8 µM (active) in test [10]; 16.6 µM (active) in test [11]; 8.33 µM (active) in test [12]. Besides, the Potency in test [13] is 16.6 µM (active); in test [14], 20.9 µM (active); in [15], 29.6 µM (active); in test [16], 6.62 µM (active); in test [17], 9.35 µM (active); in test [18], 14.8 µM (active).

For `CC(C)C1CCC(C(=O)N[C@H](Cc2ccccc2)C(=O)O)CC1` (some centres not stated), the Potency entry in [1], in [2], in [3], in test [19], in test [6] and in test [8] was “inactive” in each case. Moreover, the Potency result in [9], in test [11], in test [14], in [17] and in test [18] was “inactive” throughout. In addition, the Potency in [16] is 16.6 µM (active).

With `CN1CCCC(n2nc(Cc3ccc(Cl)cc3)c3ccccc3c2=O)CC1` (configuration not stated), the Potency in test [1] was 6.62 µM (active); in test [2], 14.8 µM (active); in test [4], 1.32 µM (active); in [5], 2.96 µM (active); in test [20], 1.32 µM (active); in test [7], 4.18 µM (active). Besides, the Potency in [11] was 3.72 µM (active); in test [12] it was 8.33 µM (active); in test [14], 0.935 µM (active); in test [16], 0.662 µM (active); in test [17], 2.35 µM (active).

Consider `CC(=O)Oc1ccccc1C(=O)Nc1ncc([N+](=O)[O-])s1`, for which the Potency in test [1] was 21.5 µM (active); in test [2], 17.1 µM (active); in test [3], 27 µM (active); in test [4], 17.1 µM (active); in test [5], 30.3 µM (active); in [19], 21.5 µM (active). Moreover, the Potency is 12.1 µM (active) in test [6]; 24.1 µM (active) in test [7]; 24.1 µM (active) in [8]; 8.55 µM (active) in [9]; 17.1 µM (active) in test [10]; 15.2 µM (active) in test [11]. The Potency in [12] was 10.8 µM (active); in [13], 34 µM (active); in test [14] it was 19.1 µM (active); in [15], 42.9 µM (active); in test [16] it was 21.5 µM (active); in test [18], 21.5 µM (active).

As to `CNC1CCCN(c2c(F)cc3c(=O)c(C(=O)O)cn(C4CC4)c3c2OC)C1` (configuration not stated), the Potency entry in [1], in [2], in [3], in [7], in test [9] and in [15] was “inactive” throughout. Moreover, the Potency entry in test [18] is “inactive”. Further, the Potency in [20] is 9.35 µM (active); in test [6], 0.0209 µM (active); in test [14], 1.48 µM (active); in [16] it was 11.8 µM (active).

Take `Cn1nnc2c(C(N)=O)ncn2c1=O`: the Potency result in test [1], in test [2], in test [3], in [5], in test [19] and in test [6] was “inactive” in each case. Besides, the Potency result in [8], in test [9], in [12], in test [13], in test [14] and in test [17] was “inactive” in each case. Besides, the Potency result in [18] was “inactive”.

In the case of `CC(C)C[C@H](NC(=O)[C@H](CCc1ccccc1)NC(=O)CN1CCOCC1)C(=O)N[C@@H](Cc1ccccc1)C(=O)N[C@@H](CC(C)C)C(=O)[C@@]1(C)CO1`, the Potency in test [1] is 0.001 µM (active); in test [2], 0.0235 µM (active); in test [3], 0.0074 µM (active); in test [4], 0.001 µM (active); in test [5], 0.0074 µM (active); in [6], 0.001 µM (active). Also, the Potency in test [7] was 0.0053 µM (active); in test [8], 0.001 µM (active); in [12], 0.0833 µM (active); in [13], 0.0019 µM (active); in test [14], 0.001 µM (active); in [15], 0.0093 µM (active). In addition, the figures for the Potency in test [16] and in test [18] were 0.0023 µM (active) and 0.0093 µM (active), respectively.

(Values after PubChem BioAssay (NCATS).)
